System: BLK
Details: concentration: 1 μM, replicates: in singlicate; n = 1
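Further: KINOMEscan kinase panel screen.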

Row | SMILES | %Inh [%]
1 | Cc1ccc(NC(=O)c2cccc(C#N)c2)cc1-c1ccc(C(=O)Nc2ccncc2)cc1 [GSK1398463] | 31
2 | CS(=O)(=O)CCNCc1ccc(-c2ccc3ncnc(Nc4ccc(OCc5ccccc5)c(Cl)c4)c3c2)o1.Cl [GW574783] | 49
3 | Fc1ccc(-c2ncn(CCCNCc3ccccc3)c2-c2ccncc2)cc1 | 7
4 | CCc1nc(-c2cccc(C)c2)c(-c2ccnc(NC(=O)c3ccccc3)c2)s1 | 16
5 | c1ccc(-c2ccc3c(-c4ccnc(Nc5ccc6c(c5)OCCO6)n4)cnn3n2)cc1 [GW818941] | 12
6 | CSc1ccc(NC2=C(c3ccccc3Cl)C(=O)NC2=O)cc1 [SB-342411] | 0
7 | FC(F)(F)c1ccc(-c2cc(-c3c[nH]nc3-c3ccccn3)ccn2)cc1 [GW599550] | 39
8 | COc1ccc(NC(=O)Nc2ccc(C)c(-c3ccc(C(=O)Nc4ccncc4)cc3)c2)cc1 [GSK1398475] | 28
9 | Fc1ccc(Nc2nccc(-c3c(-c4ccc(Cl)cc4)nn4ncccc34)n2)cc1F [GW829058] | 0
10 | Cn1cc(-c2ccc3c(c2)CCN3C(=O)Cc2cccc(C(F)(F)F)c2)c2c(N)ncnc21 [GSK2606414] | 36
11 | O=C(CCO)NCCn1ccc2ncnc(Nc3ccc(Oc4cccc(C(F)(F)F)c4)c(Cl)c3)c21 | 0
12 | CNc1nccc(-c2c(-c3ccc(F)cc3)ncn2CCCN2CCOCC2)n1 [SB-222516] | 17
13 | COC(=O)c1cccc(NC(=O)NCCNc2ccnc(Nc3ccc(F)cc3)n2)c1 [GSK1379883] | 0
